The results in this text go back to PubChem BioAssay AID1159577 (Broad Institute, 2015).

The structures appear in SMILES notation. The campaign covered roughly 1,300 compounds. About 240 (18%) were called active. Another 8% or so got no clear call; they are omitted. Only a sample is shown. Entries with a potency or affinity are not part of this list. A number with no mark means an inactive call. The rule behind the calls is not given here.

The assay can be described thus: HepG2 cell cytotoxicity, dose response, cytotoxicity control, cherry-picked samples (AID 1159577).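 Note: 0% = neutral control wells and -100% = positive control wells.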 The conditions noted are these: HepG2 cytotoxicity counterscreen, plate reader; series mostly up to 19.5 µM; activity change, negative = cytotoxicity: at the top concentration.
In the case of `O=C(C1CCCCC1)N1[C@H](CO)[C@@H](c2ccccc2)C12CN(Cc1cccc(Cl)c1)C2`, the “activity change, negative = cytotoxicity” value was -17.7%.

Turning to `CN(C)c1ccc2c(c1)[C@@H]1C[C@@H](CC(=O)NCc3cc(F)ccc3F)O[C@@H](CO)[C@@H]1O2`, the “activity change, negative = cytotoxicity” value was -2.86%. With `CC(C)(C)[S@](=O)N1Cc2cc(C(=O)N[C@@H]3CCN(Cc4ccccc4)C3)nc(-c3cccc(-c4cccnc4)c3)c2[C@@H]1CCO` the figure was 25% [at 21 µM]; with `C/C=C/c1ccc2c(c1)[C@@H]1[C@@H](CCN1C(=O)C1CCCC1)[C@H](CO)N2`, 24.7%. With `O=C(C1CCCC1)N1CC2(C1)[C@@H](c1ccccc1)[C@H](CO)N2Cc1ccc(Cl)cc1` the figure was 5.85% [at 21 µM]; with `CO[C@@H]1CN(C)C(=O)c2cc(NC(=O)Nc3cccc(Cl)c3)ccc2OC[C@H](C)NC[C@H]1C`, -4.09%. The result for `CO[C@@H]1CN(C)C(=O)c2cc(NC(=O)Nc3cccc(Cl)c3)ccc2OC[C@@H](C)NC[C@@H]1C` reads -5.39%. `CO[C@@H]1CN(C)C(=O)c2cc(NC(=O)Nc3ccc(C(F)(F)F)cc3)ccc2OC[C@@H](C)NC[C@@H]1C`: the “activity change, negative = cytotoxicity” value was -9.95%. In the case of `CO[C@@H]1CN(C)C(=O)c2cc(NC(=O)Nc3ccc(C(F)(F)F)cc3)ccc2OC[C@H](C)NC[C@@H]1C`, the “activity change, negative = cytotoxicity” value was -6.48%. With `CO[C@H]1CN(C)C(=O)c2cc(NC(=O)Nc3ccc(C(F)(F)F)cc3)ccc2OC[C@H](C)NC[C@H]1C`, the “activity change, negative = cytotoxicity” value is 5.35%. Take `CO[C@@H]1CN(C)C(=O)c2cc(NC(=O)Nc3ccc(C(F)(F)F)cc3)ccc2OC[C@H](C)NC[C@H]1C`: the “activity change, negative = cytotoxicity” value is -34.1%. The result for `CO[C@H]1CN(C)C(=O)c2cc(NC(=O)Nc3cccc(Cl)c3)ccc2OC[C@H](C)NC[C@H]1C` reads -15.7%; that for `Cc1ccccc1S(=O)(=O)N1[C@H](CO)[C@@H](c2ccc(C#CC3CC3)cc2)[C@@H]1C#N`, 19.9%. The result for `CCCNC(=O)N1[C@H](C#N)[C@H](c2ccc(-c3ccccc3F)cc2)[C@@H]1CO` reads -24%. As for `COc1ccc(C#Cc2cnc3c(c2)C(=O)N([C@H](C)CO)C[C@H](C)[C@H](CN(C)S(=O)(=O)c2cccc(F)c2)O3)cc1OC`, the “activity change, negative = cytotoxicity” value was 2.52%. The result for `COc1ccc(CN2CC3(CCN(C(=O)c4ccccc4)CC3)c3c([nH]c4cc(OC)ccc34)[C@@H]2CO)cc1` reads -8.87%.

With `O=C(c1ccc(F)cc1)N1CC(=O)N2[C@H](CO)[C@H](c3ccc(-c4cccnc4)cc3)[C@H]2C1`, the “activity change, negative = cytotoxicity” value was 10.8%.

`O=C(C1CCOCC1)N1[C@H](CO)[C@@H](c2ccccc2)C12CN(Cc1cccc(Cl)c1)C2`: the “activity change, negative = cytotoxicity” value is 15.3%. As for `COc1ccc(-c2ccc([C@@H]3[C@H]4CN(C(=O)NC(C)C)CC(=O)N4[C@H]3CO)cc2)cc1`, the “activity change, negative = cytotoxicity” value is 1.65%. The result for `COc1ccc2c3c(n(C)c2c1)[C@H](CO)N(C(=O)Nc1ccc(F)cc1)CC31CCN(S(=O)(=O)c2cccc(F)c2)CC1` reads -7.75%; that for `CN1c2ccc(-c3cccc(C#N)c3)cc2[C@H]2[C@H](CCN2S(=O)(=O)c2ccccc2F)[C@H]1CO`, 27.2%. The result for `CCCN(C)C[C@@H]1Oc2cc(C#Cc3cccnc3)ccc2S(=O)(=O)N([C@H](C)CO)C[C@@H]1C` reads -7.54%.

Turning to `COc1ccc2c3c([nH]c2c1)[C@H](CO)N(Cc1ccccc1Cl)CC31CN(C(=O)C2CC2)C1`, the “activity change, negative = cytotoxicity” value is 5.14%. With `C[C@@H]1CN([C@@H](C)CO)C(=O)c2cccc(NC(=O)c3ccc(-c4nccs4)cc3)c2O[C@H]1CN(C)Cc1ccc(Cl)c(Cl)c1` the figure was 64.2%; with `C[C@H](O)C#Cc1cnc2c(c1)C(=O)N([C@@H](C)CO)C[C@@H](C)[C@@H](CN(C)C(=O)Cc1ccncc1)O2`, 20.7%; with `CO[C@H]1CN(C)C(=O)c2ccc(NC(=O)c3nc4ccccc4s3)cc2OC[C@H](C)N(Cc2ccncc2)C[C@@H]1C`, 9.87%. The result for `C[C@@H]1CN([C@@H](C)CO)S(=O)(=O)c2ccc(C#CC3CCCC3)cc2O[C@H]1CN(C)C(=O)Cc1ccncc1` reads 2.64%; that for `C[C@@H](O)C#Cc1ccc([C@H]2[C@H]3CN(S(=O)(=O)c4ccccc4)CCCCN3[C@H]2CO)cc1`, 11.4%; that for `CC(C)C#Cc1ccc([C@@H]2[C@H](CO)N3CCCCN(C(=O)c4ccc5c(c4)OCO5)C[C@@H]23)cc1`, -17.5%. The result for `COc1ccc2c3c(n(C)c2c1)[C@H](CO)N(C(=O)Nc1ccc(F)cc1)CC31CCN(C(=O)c2ccc3c(c2)OCO3)CC1` reads 24.5%; that for `CC(C)(C)S(=O)N1Cc2cc(C(=O)NCc3ccc4c(c3)OCO4)nc(-c3cccc(-c4cc5ccccc5o4)c3)c2[C@H]1CCO` (stereo not given in full), 19.7%; that for `COc1ccc2c3c(n(C)c2c1)[C@@H](CO)N(C(=O)C1CCCC1)CC31CCN(C(=O)Nc2cccc(F)c2)CC1`, -1.21%.

Consider `O=C(Nc1ccccc1F)N1CCCCN2[C@@H](CO)[C@@H](c3ccc(C#Cc4cccnc4)cc3)[C@@H]2C1`, for which the “activity change, negative = cytotoxicity” value was -1.88%. With `C[C@H]1CN([C@@H](C)CO)S(=O)(=O)c2ccc(-c3ccc(C#N)cc3)cc2O[C@H]1CN(C)CC1CC1`, the “activity change, negative = cytotoxicity” value is 9.95%. In the case of `CCS(=O)(=O)N1CCC2(CC1)CN(S(=O)(=O)c1ccc(C)cc1)[C@@H](CO)c1[nH]c3cc(OC)ccc3c12`, the “activity change, negative = cytotoxicity” value was 6.02%.
